This passage reports outcome results from PubChem BioAssay (EPA / NIEHS).

Calls of active or inactive are those of the source. The calls were made as follows: active = hit-call score of the fitted dose curve at least 0.9, where 1 is the maximum; inactive = score below 0.9.

A short description of the test: ATG_TA_CIS: Attagene CIS-FACTORIAL HepG2 Assay for human TA Basal Promoter (AID 2282964). To be noted: HepG2 Attagene CIS-factorial TA basal promoter reporter; actives raise or lower the signal. As to the method:
ATG_CIS is a cell-based, multiplexed-readout assay that uses HepG2, a human liver cell line, with measurements taken at 24 hours after chemical dosing in a 24-well plate.ATG_TA_CIS is one of 52 assay component(s) measured or calculated from the ATG_CIS assay. It is designed to make measurements of mRNA induction, a form of inducible reporter, as detected with fluorescence intensity signals by Reverse transcription polymerase chain reaction (RT-PCR) and Capillary electrophoresis technology.Data from the assay component ATG_TA_CIS was analyzed into 1 assay endpoint. This assay endpoint, ATG_TA_CIS, was analyzed with bidirectional fitting relative to DMSO as the negative control and baseline of activity. Using a type of inducible reporter, measures of mRNA for gain or loss-of-signal activity can be used to understand the background control at the transcription factor-level as they relate to the gene . Furthermore, this assay endpoint can be referred to as a secondary readout, because this assay has produced multiple assay endpoints where this one serves a background control function. To generalize the intended target to other relatable targets, this assay endpoint is annotated to the background measurement intended target family, where the subfamily is internal marker.
Human liver HepG2 cells are transiently transfected with multiple reporter transcription units (MRTUs) in 6-well plates using FuGene 6 reagent (Roche; 3 ml FuGene/1 mg DNA). The MRTU constructs are regulated by a cis-regulating element (promoter). […] A major difference between the CIS and TRANS system is that in CIS activities of endogenous TFs are measured, whereas the TRANS assay evaluates changes in activities of exogenous, chimeric NR-Gal4 proteins. […] At the end of 24 hour incubation, total RNA was isolated using TriZol reagent (Invitrogen). The isolated RNA is then reverse-transcribed using oligo(dT) primer and Mo-MLV reverse transcriptase (Invitrogen) with DNAse I (Ambion) treatment for 30 min. The one-tenth of the produced cDNA was amplified by PCR using Taq DNA polymerase (Invitrogen) and two reporter sequence-specific primers. The PCR products were fluorescently labeled by primer extension with 6-arboxyfluorescein (6-FAM) 5'-labeled reporter sequence-specific primer (2 min at 95 C, 20 s at 68 C and 10 min at 72 C) and these products were digested with 5U of HpaI (New England Biolabs) for 2h at 37 C. The fragments were purified using Qiaquick PCR columns (Qiagen), analyzed on an ABI 3130xL genetic analyzer (Applied Biosystems) with peak positions identified by using a set of X-rhodamine (ROX)-labeled MapMarker1000 molecular weight standards (BioVentures). The raw capillary electrophoresis data was processed using Attagraph software (Attagene).
As to `O=C1C=CC(=O)N1c1ccccc1`, the compound was called inactive.

For `CCOC(C=C(C)CCC=C(C)C)OCC`, the call was inactive.

As to `CC1=CC2C3C=CC(C3)C2C1C` (stereo not given), the call was inactive. Take `O=S(=O)(O)CCC(F)(F)C(F)(F)C(F)(F)C(F)(F)C(F)(F)C(F)(F)C(F)(F)C(F)(F)F`: the compound was called inactive. Consider `CC(O)C#CC(C)O` (stereo not given), for which the result was inactive.

For the compound `O=c1cccc[nH]1`, the outcome was inactive. Regarding `O=C(Cl)c1ccc(Cl)cc1Cl`, the compound was classed as inactive.

In the case of `C=C(C)CCCC`, the outcome was inactive. In the case of `CC(C)(C)c1cc(CCC(=O)NCCCCCCNC(=O)CCc2cc(C(C)(C)C)c(O)c(C(C)(C)C)c2)cc(C(C)(C)C)c1O` it was “inactive”. In the case of `CSc1ccc(Cl)cc1` it was “inactive”; in that of `O=C(c1ccccc1)c1ccc(O)cc1O`, “inactive”; in that of `CCN(CC)c1ccc(C=O)cc1`, “inactive”. Take `OCC(O)CC(F)(F)C(F)(F)C(F)(F)C(F)(F)F` (stereo not given): the call was inactive. In the case of `OCC(O)CC(F)(F)C(F)(F)C(F)(F)C(F)(F)C(F)(F)C(F)(F)C(F)(F)C(F)(F)F` (stereo not given) it was “inactive”; in that of `COCCOCCC[Si](C)(O[Si](C)(C)C)O[Si](C)(C)C`, “inactive”; in that of `NC(O)(C(F)(F)F)C(F)(F)F`, “inactive”. Take `CCC(=O)OC(C)c1ccccc1` (stereo not given): the result was inactive. Regarding `COC(=O)c1ccc(C=O)cc1`, the compound was called inactive. For `CCCCOC(=O)[C@H](C)O`, the call was inactive. On to `O=C(O)C(F)(F)C(F)(F)C(F)(F)OC(F)(C(F)(F)F)C(F)(F)F`, for which the call was inactive.

Take `COc1ccccc1C=O`: the result was inactive. For `O=C(O)CCC(F)(F)C(F)(F)C(F)(F)C(F)(F)C(F)(F)C(F)(F)C(F)(F)F`, the result was inactive. As for `O=C(F)C1(F)C(F)(F)C(F)(F)C(F)(F)C(F)(F)C1(F)F`, the outcome was inactive.

`Cc1cc(=O)[nH]c(C(C)C)n1`: the compound was called inactive. `CCOC(OCC)OCC`: the outcome was inactive. As to `CCC/C=C/CO`, the call was inactive. In the case of `OCCCc1cccnc1` it was “inactive”. Next, `O=C1C=CC(=O)N1c1ccc(Cc2ccc(N3C(=O)C=CC3=O)cc2)cc1`: “inactive”; `CO[Si](C)(CCC(F)(F)C(F)(F)C(F)(F)C(F)(F)C(F)(F)C(F)(F)F)OC`: “inactive”; `Nc1cccnc1N`: “inactive”. Consider `C=CC(=O)OCC(F)(F)C(F)(F)C(F)(F)COC(=O)C=C`, for which the compound was called inactive. Take `CCc1cccc(C)c1N(C(=O)C(=O)O)C(C)COC` (stereo not given): the result was inactive. `COCCC(=O)OC`: the call was inactive. Take `C=CC(=O)OCCC(F)(F)C(F)(F)C(F)(F)C(F)(F)F`: the compound was classed as inactive. With `Cc1cc(O)c(C(C)(C)C)cc1C(C)(C)C`, the compound was called inactive. Next, `CN1CN(C)CN(C)C1`: “inactive”; `CN(N=O)C(=O)N[C@@H]1[C@@H](O)[C@H](O)[C@@H](CO)O[C@@H]1O`: “inactive”. Next, `c1ccc(C[P+](c2ccccc2)(c2ccccc2)c2ccccc2)cc1`: “inactive”. For the compound `CCCC(=O)OCC(COC(=O)CCC)OC(=O)CCC`, the call was inactive.

On to `CCn1c2ccccc2c2ccccc21`, for which the compound was classed as inactive.
